# Bioassay records deposited in PubChem BioAssay by National Center for Advancing Translational Sciences (NCATS).
# Hits are enriched below; roughly 8.2% of the tested compounds scored in any of these assays.
# MCF10A rerep: inducers of DNA re-replication in MCF 10A breast cells | 350,000 tested, 2.9% active | Potency, µM (highest dose often 46.1 µM), for the others: at the top dose activity, positive = re-replication, usual class: activators | MCF 10A DNA re-replication, Hoechst nuclear intensity, 48 h; further: % of control where 0% means no effect; nearly all actives have a fitted effect of over 50% in size
# KB-3-1 cytotox: KB-3-1 parental cell cytotoxicity | KB-3-1 viability, CellTiter-Glo ATP luminescence, 72 h | Potency, µM (doses to about 46.1 µM), actives largely listed as cytotoxic | 400,000 tested, 1.4% active | AID 1347075; further: on the % scale 0 is the no-effect control and ±100 the full control effect; nearly all actives have a fitted effect of over 60% in size
#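 Luminescent ATP read-out (CellTiter-Glo) measures survival of drug-naive KB-3-1 cells after 72 h compound exposure at 37 °C. Titration series was screened from lowest to highest concentration, with DMSO vehicle plates as background controls.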
# ELG1 repair inh: blocks ELG1-dependent DNA repair in HEK293T cells. HEK293T ELG1-luciferase reporter, luminescence, 16 h; DNA damage induced by 5-fluorouridine. Potency, µM (top dose mostly 46.1 µM), for inactives: at the highest dose activity change, negative = inhibition, most hits filed as inhibitors. 330,000 tested, 2.3% active. AID 504467; further: on the % scale 0 is the no-effect control and ±100 the full control effect; nearly all actives have a fitted effect of over 55% in size
#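 Overnight (16 hr) co-exposure of 2,000 cells/well to 5-fluorouridine and compound at 37 °C preceded detection. Luciferase was quantified via ONE-Glo luminescence; loss of signal denotes inhibition.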
# KB-V1 cytotox: kills drug-selected multidrug resistant KB-V1 cells; Potency, µM (highest dose often 46.1 µM), most hits filed as cytotoxic; 400,000 tested, 3.4% active; KB-V1 MDR cells viability, CellTiter-Glo, 72 h; AID 1347076; further: on the % scale 0 is the no-effect control and ±100 the full control effect; nearly all actives have a fitted effect of over 60% in size
#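 KB-V1 MDR subline cells in DMEM (phenol-red free, 10% FBS) exposed to compounds in qHTS concentration series for 72 h at 37 degrees C. Viability read by CellTiter-Glo luminescence; concentration-effect curves fitted after normalization and correction.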
# SW480 rereplic: inducers of DNA re-replication in SW480 colon cancer cells | Potency, µM (top dose mostly 46.1 µM), for the others: top-dose re-replication activation, actives largely listed as activators | SW480 DNA re-replication, Hoechst DNA content imaging, 48 h | 340,000 tested, 1.8% active | AID 624297; further: % of control where 0% means no effect; nearly all actives have a fitted effect of over 55% in size
#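 Treated cells incubate 48 hr (37 C, 5% CO2), are stained 40 min with Hoechst, and nuclear fluorescence is enumerated; a rise in nuclei with high DNA signal marks re-replication.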
# Numbers without * were called inactive; i = inactive; ? = inconclusive; · = no result given; [ ] = remark or other dose. The call rests on the fitted dose curve; in most records, active means well fitted curve in the direction sought with a large enough effect; inconclusive means small, poorly fitted or top-dose-only effect, or another doubt; inactive means no such curve, though single readings can be large; an effect the other way counts as inactive or inconclusive. Potency means the concentration at half of the fitted maximal effect.
SMILES,MCF10A rerep,KB-3-1 cytotox,ELG1 repair inh,KB-V1 cytotox,SW480 rereplic
O=C(Cn1cnc2c(nnn2-c2cccc(Cl)c2)c1=O)N1CCCC1,4.2%,i,-2.7%,13µM*,-0.1%
COc1ccccc1CCNC(=O)c1cccn1-c1nnc(N2CCCC2)s1,·,i,·,i,·
CC(=O)Nc1ccc2nc(SCCOc3ccccc3Cl)sc2c1,·,?,·,i,·
C[C@]12c3[nH]c4ccccc4c3CCN1C(=O)C(CC(=O)NCCCn1ccnc1)C[C@@H]2C(=O)N1CCCCC1 (some centres undefined),17.5%,i,11.6%,i,-8.5%
OCc1ccc2c(c1)c(-c1ccc3c(c1)OCCO3)c(-c1ccccc1)n2-c1ccccc1,?,?,16.4µM*,?,5.2%
COc1ccc(NC(=O)Cn2cnc3ccc(S(=O)(=O)N4CCC(C)CC4)cc3c2=O)cc1Cl,·,i,·,i,·
CCCSc1nnc(NC(=O)Nc2ccccc2)s1,?,?,?,20.6µM*,?
CC(C)CN(CC(C)C)c1ccc(/C=N/n2cnnc2)cc1[N+](=O)[O-],?,?,-11.9%,20.6µM*,-8.2%
Cc1nc(C(F)(F)F)ccc1C(=O)N1CCC1(C)C(=O)NS(=O)(=O)c1cccc(C#N)c1 (centres undefined),·,i,·,i,·
CC1CCCCN1C(=O)CSc1ccc(-c2ccc(F)cc2)nn1 (centres undefined),-0.5%,i,24.2%,11.6µM*,-2.6%
CC(NS(=O)(=O)c1cc2c3c(c1)CCN3C(=O)CC2)c1ccccc1 (centres undefined),·,i,·,i,·
COc1ccc(/C=N/NC(=O)c2ccn[nH]2)cc1COc1ccc(F)cc1,112.0%,?,-7.4%,?,10.8%[9.22 µM]
O=S(=O)(Nc1cccc(-c2nc3cccnc3s2)c1)c1ccc2c(c1)CCCC2,?,i,1.3%,i,-2.6%
CNC(=O)c1ccc(CSc2nc3cccnc3n2Cc2cccc(F)c2)cc1,·,?,·,i,·
COc1ccc(CN2CCN(S(=O)(=O)c3ccc(NC(C)=O)cc3)CC2)cc1OC,?,i,-22.9%,20.6µM*,-0.9%
CCCCn1c(SCC(=O)OC)nc2c1c(=O)n(C)c(=O)n2C,-2.3%,i,0.2%,i,-7.1%
O=C(Nc1ccc(C(=O)N2CCOCC2)cc1)c1cc(-c2cccnc2)nc2ccc(Br)cc12,-1.4%,?,9.2µM*,i,?
Cc1cc2nc(-c3cccc(NC(=O)CSc4ccc(Cl)cc4)c3)oc2cc1C,·,i,·,i,·
CCn1c(-c2cc3ccccc3cc2O)n[nH]c1=S,3.8%,?,0.0%,20.6µM*,3.5%
O=C(Cn1cnc2c(cnn2-c2ccccc2)c1=O)N1CCOCC1,-0.1%,?,-8.5%,i,-15.9%
CN(C)c1cccc(/C=C(\C#N)c2ccccc2)c1,?,5.8µM*,?,?,?
O=C(Nc1ccc(F)c(Cl)c1)c1cc(C2CCCCN2C(=O)c2cccs2)on1 (centres undefined),·,23.1µM*,·,i,·
O=C(NCc1ccc(F)cc1)c1cccc(S(=O)(=O)N2CCOCC2)c1,3.8%,i,7.8%,i,5.9%
O=C1c2ccccc2C(=O)N1CCCCSc1nnc(-c2ccc(OC(F)F)cc2)o1,16.0%,i,?,3.26µM*,12.7%
O=C(CCC(=O)c1ccc(Oc2ccccc2)cc1)Nc1ccc(Cl)cc1Cl,?,i,15.8%,i,5.8µM*
SMILES,MCF10A rerep,KB-3-1 cytotox,ELG1 repair inh,KB-V1 cytotox,SW480 rereplic
CC(NC(=O)COc1ccc(-c2nnco2)cc1)c1ccc(Cl)cc1Cl (centres undefined),4.7%,?,?,20.6µM*,·
CN(Cc1c(C(=O)N/N=C/c2cccc(O)c2)nnn1-c1nonc1N)C1CCCCC1,-0.5%,i,?,?,5.8%
CCN1CCN(c2ncnc3scc(-c4ccc(OC)cc4)c23)CC1,12.4%,?,?,i,-8.1%
COC(=O)c1ccccc1NC(=O)c1ccc2c(Cl)c3c(nc2c1)CCCC3,·,i,·,i,·
O=[N+]([O-])c1ccc(/C=N/Nc2nc(N3CCCCCC3)nc(N3CCCCCC3)n2)o1,?,6.51µM*,23.1µM*,?,?
CN(C)S(=O)(=O)c1ccc2nnn(OCC(=O)NC34CC5CC(CC(C5)C3)C4)c2c1,22.4%,i,-1.9%,3.66µM*,-1.2%
COc1ccc(CCn2c(=N)c(C(=O)NCC3CCCO3)cc3c(=O)n4ccccc4nc32)cc1 (centres undefined),16.8%,i,?,?,10.5%
COc1cccc(-n2nnnc2S(C)(=O)=O)c1,4.61µM*,?,?,?,?
CCOC(=O)Cn1nc(NC(=O)c2cc(OC)cc(OC)c2)cc1C,20.6µM*,i,?,i,-2.4%
COc1cccc(Cn2ncc3c4sc(SC)cc4n(C)c3c2=O)c1,·,i,·,i,·
CCc1cccc(NC(=O)c2cnc(SC)nc2-c2ccccc2)c1,·,?,·,i,·
CN(C(=O)CSc1nncn2c1cc1occc12)c1ccccc1,·,i,·,i,·
COc1ccc(C)cc1NC(=O)CSc1nnc(COc2ccc(Cl)cc2)n1Cc1ccco1,?,i,-18.3%,?,0.1%
Cc1ccc(C(=O)N2CCN(Cc3ccccc3)CC2)o1,-22.0%,i,14.4%,i,-2.0%
Cc1cccc(-c2nc(SCC(=O)N(C)c3ccccc3)c3c(=O)n(C)c(=O)n(C)c3n2)c1,·,i,·,i,·
N#CC1(C(N)=O)OC12CCS(=O)(=O)c1ccccc12 (centres undefined),-3.7%,i,·,i,-5.5%
Clc1nc(NCc2ccco2)c2ccccc2n1,·,i,·,i,·
COc1ccc(N2CCN(c3ncnc4scc(-c5ccc(C)cc5)c34)CC2)cc1,23.1µM*,?,?,?,?
O=C(CSc1nc(-c2ccc(F)cc2)cc(C(F)(F)F)n1)NCCc1ccccc1,·,i,·,i,·
O=C1C(=C(O)c2ccccc2)C(=O)c2ccccc21,0.2%,i,?,i,0.2%
C=C1C(=O)C23CCC4C(C)(C(=O)OC)CCCC4(C)C2CCC1(O)C3 (centres undefined),2.31µM*,?,·,18.4µM*,1.16µM*
CC(C)CCC[C@@H](C)[C@H]1CC[C@H]2[C@@H]3CC=C4C[C@@H](O)CC[C@]4(C)[C@H]3CC[C@]12C,-0.6%,·,·,·,0.3%
